Source: PubChem BioAssay (EPA / NIEHS)
Active and inactive are the calls of the source. How the source made its calls: active means hit-call score of the fitted dose curve at least 0.9, where 1 is the maximum; inactive means score below 0.9.

Experiments:
[1] = APR_HepG2_CellCycleArrest_24hr: Apredica 24-hour HepG2 Assay for Cell Cycle Arrest (AID 2282905); conditions: imaging, actives raise or lower the signal;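 further: cell cycle arrest scored as ratio of 2N to 4N nuclear DNA content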
In short: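 After 24 h exposure at 0.39–200 uM in 0.5% DMSO, fixed cells received Hoechst 33342 staining. Imaging quantified per-nucleus DNA content; gain or loss fitted against DMSO controls.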

[2] = APR_HepG2_NuclearSize_24hr: Apredica 24-hour HepG2 Assay for Nuclear Size (AID 2282907); conditions: high-content imaging, actives raise or lower the signal
In short: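 Nuclear size from Hoechst 33342-stained, formaldehyde-fixed HepG2 nuclei imaged by high-content microscopy, after 24 h dosing at ten concentrations from 0.39 to 200 uM in 0.5% DMSO; gain or loss relative to DMSO baseline.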

[3] = APR_HepG2_CellLoss_24hr: Apredica 24-hour HepG2 Assay for Cell Loss (AID 2282908); conditions: high-content imaging;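 on AC50: fit in both directions so a hit may be cell loss or gain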
In short: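 Nuclei stained with Hoechst 33342 after formaldehyde fixation (3.7%) were imaged at 20x to count cells. Exposure lasted 24 hr, at ten concentrations from 0.39 to 200 uM in duplicate, with 0.5% v/v DMSO. Fit bidirectional, relative to DMSO.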

[4] = APR_HepG2_MicrotubuleCSK_24hr: Apredica 24-hour HepG2 Assay for Microtubule CSK Stabilty (AID 2282909); conditions: HepG2 microtubule cytoskeleton imaging, actives raise or lower the signal
In short: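 Fixed HepG2 cells were stained for alpha-tubulin and imaged after 24 hr exposure to ten concentrations spanning 0.39–200 uM in 0.5% DMSO. Signal change was fitted in both directions relative to DMSO; taxol was the positive control.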

[5] = APR_HepG2_MitoticArrest_24hr: Apredica 24-hour HepG2 Assay for Mitotic Arrest (AID 2282910); conditions: high-content imaging, actives raise or lower the signal
In short: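 HepG2, 24 hr dosing, 0.39–200 uM, 0.5% DMSO final. Formaldehyde-fixed, Triton-permeabilised, anti-phospho-histone H3 plus Hoechst. ArrayScan imaging at 20x; bidirectional fit vs DMSO baseline.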

[6] = APR_HepG2_MitoMembPot_24hr: Apredica 24-hour HepG2 Assay for Mitochondrial Membrane Potential (AID 2282911); conditions: imaging, actives raise or lower the signal
In short: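 Human hepatoma HepG2 cultures received ten compound concentrations up to 200 uM for 24 hr. Membrane-potential dye signal, captured by automated fluorescence microscopy, was scored for gain or loss against DMSO controls.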

[7] = APR_HepG2_MitoMass_24hr: Apredica 24-hour HepG2 Assay for Mitochondrial Mass (AID 2282912); conditions: high-content imaging, actives raise or lower the signal
In short: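 Endpoint is MitoTracker Red CMXRos (250 nM, 30 min, pre-fixation) intensity from 20x high-content imaging, nuclei located by Hoechst. Human HepG2 cells received ten concentrations from 0.39 to 200 uM in 0.5% DMSO for 24 hr, duplicate wells. Bidirectional fit relative to DMSO.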

[8] = APR_HepG2_p53Act_24hr: Apredica 24-hour HepG2 Assay for p53 Activation (AID 2282913); conditions: high-content imaging, actives raise or lower the signal;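 further: p53 protein immunofluorescence averaged per cell in HepG2 with Hoechst nuclei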
In short: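 Automated fluorescence imaging quantifies p53 immunostaining in HepG2 cells after a 24 hr exposure (0.39–200 uM, duplicate, 0.5% DMSO). Nuclei are located by Hoechst 33342 staining.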

[9] = APR_HepG2_CellCycleArrest_72hr: Apredica 72-hour HepG2 Assay for Cell Cycle Arrest (AID 2282914); conditions: high-content imaging, actives raise or lower the signal
In short: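 Cell cycle arrest in HepG2 was scored from nuclear DNA content after 72 hr compound treatment (0.39–200 uM). Activity, either gain or loss, was fitted against the DMSO baseline.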

[10] = APR_HepG2_CellLoss_72hr: Apredica 72-hour HepG2 Assay for Cell Loss (AID 2282915); conditions: high-content imaging
In short: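 HepG2 cells exposed 72 h to compound at 0.39–200 uM (10 concentrations, duplicate) in 0.5% DMSO. Fixed with 3.7% formaldehyde and Hoechst 33342-stained. Imaged at 20x; nuclear count gives cell number, fitted bidirectionally versus DMSO.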

[11] = APR_HepG2_P-H2AX_72hr: Apredica 72-hour HepG2 Assay for H2AX Phosphorylation (AID 2282916); conditions: imaging, actives raise or lower the signal;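 further: phospho-histone H2A.x immunostain intensity per cell marking DNA damage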
In short: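 Phospho-histone H2A.x immunofluorescence, multiplexed with Hoechst and c-Jun, quantified by high-content imaging. Compounds applied to HepG2 for 72 h across ten concentrations (0.39–200 uM, 0.5% DMSO), in duplicate; DMSO baseline.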

[12] = APR_HepG2_P-H2AX_24hr: Apredica 24-hour HepG2 Assay for H2AX Phosphorylation (AID 2282920); conditions: high-content imaging, actives raise or lower the signal
In short: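 Signal comes from a FITC-labeled secondary detecting phospho-histone H2A.x in fixed HepG2 cells, quantified by automated imaging at 20x. Dosing ran 24 hr across 0.39–200 uM with 0.5% v/v DMSO.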

[13] = APR_HepG2_StressKinase_24hr: Apredica 24-hour HepG2 Assay for Stress Kinase (AID 2282922); conditions: HepG2 stress kinase (phospho-c-Jun) imaging, actives raise or lower the signal
In short: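 Read-out: phospho-c-Jun immunofluorescence (Cy3 secondary) quantified by high-content imaging at 20x, nuclei defined by Hoechst 33342. Human HepG2 liver cells dosed 24 hr, 0.39–200 uM, DMSO 0.5% v/v; gain or loss of signal fitted relative to DMSO.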

[14] = APR_HepG2_p53Act_72hr: Apredica 72-hour HepG2 Assay for p53 Activation (AID 2282923); conditions: high-content imaging, actives raise or lower the signal;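 further: average cellular p53 protein immunofluorescence intensity in HepG2 cells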
In short: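 After 72 h with compound (ten points, 0.39 to 200 uM, final DMSO 0.5% v/v), fixed HepG2 cells were labelled with sheep anti-p53 and Hoechst 33342 and imaged; gain or loss versus DMSO scored.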

[15] = APR_HepG2_NuclearSize_72hr: Apredica 72-hour HepG2 Assay for Nuclear Size (AID 2282925); conditions: high-content imaging, actives raise or lower the signal
In short: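 Read-out: nuclear diameter from Hoechst 33342 images (ArrayScan, 20x, six fields/well), via cell-cycle image analysis. HepG2 were dosed 0.39–200 uM for 72 hr in 0.5% DMSO. Bidirectional fit relative to DMSO.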

[16] = APR_HepG2_MitoMembPot_72hr: Apredica 72-hour HepG2 Assay for Mitochondrial Membrane Potential (AID 2282917); conditions: imaging, actives raise or lower the signal
In short: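 HepG2 cells dosed 72 hr with compound at 0.39–200 uM in duplicate, 0.5% v/v DMSO final. Mitochondria stained with 250 nM MitoTracker Red CMXRos for 30 min before formaldehyde fixation, imaged by high-content fluorescence; bidirectional fit versus DMSO.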

[17] = APR_HepG2_MitoticArrest_72hr: Apredica 72-hour HepG2 Assay for Mitotic Arrest (AID 2282918); conditions: high-content imaging, actives raise or lower the signal
In short: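 Mitotic arrest in HepG2 is scored from phospho-histone H3 staining after 72 hr dosing across 0.39–200 uM, with DMSO at 0.5% v/v. Nuclei are identified by Hoechst 33342 and fluorescence intensity is quantified per cell.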

[18] = APR_HepG2_MicrotubuleCSK_72hr: Apredica 72-hour HepG2 Assay for Microtubule CSK Stabilty (AID 2282919); conditions: HepG2 microtubule cytoskeleton, high-content imaging, actives raise or lower the signal
In short: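 HepG2, 72 hr cmpd exposure, 0.39–200 uM (10 pts, duplicate), 0.5% DMSO. 3.7% formaldehyde fix, 0.5% Triton perm, anti-alpha-tubulin/Cy5 plus Hoechst. HCS fluorescence intensity; bidirectional fit vs DMSO baseline; taxol as positive control.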

[19] = APR_HepG2_StressKinase_72hr: Apredica 72-hour HepG2 Assay for Stress Kinase (AID 2282921); conditions: HepG2 stress kinase (phospho-c-Jun) imaging, actives raise or lower the signal
In short: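 Stress kinase signal is phospho-c-Jun immunofluorescence (1:500 primary, Cy3 secondary) in fixed, permeabilized human HepG2 cells imaged at 20x. Exposure lasted 72 hr over ten concentrations from 0.39 to 200 uM, 0.5% DMSO, in duplicate. Bidirectional fit versus DMSO.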

[20] = APR_HepG2_MitoMass_72hr: Apredica 72-hour HepG2 Assay for Mitochondrial Mass (AID 2282924); conditions: high-content imaging, actives raise or lower the signal;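 further: MitoTracker Red CMXRos stain intensity per cell imaged as mitochondrial mass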
In short: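 Read-out: MitoTracker Red fluorescence intensity from automated imaging (20x, six fields per well) in human HepG2 liver cells. Dosing ran 72 hr, 0.39–200 uM, 0.5% DMSO; bidirectional curve fitting versus DMSO baseline.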

Measured: AC50

C[N+](C)(C)CC1CO1 (stereo not given)
active: [1] 81.2 µM
not listed: [16] | [17] | [18] | [19] | [20]
inactive: all other assays above

Cc1cccc(N)c1N
active: [6] 99.9 µM | [9] 7.98 µM | [10] 14.1 µM | [11] 56.3 µM | [17] 19.8 µM | [12] 44.5 µM
not listed: [14] | [19] | [20]
inactive: all other assays above

CCNS(=O)(=O)C(F)(F)C(F)(F)C(F)(F)C(F)(F)C(F)(F)C(F)(F)C(F)(F)C(F)(F)F
inactive: [2] | [7] | [13]
active: [1] 25.2 µM | [3] 38.9 µM | [4] 56 µM | [5] 46.3 µM | [6] 103 µM | [9] 36.4 µM | [10] 81.5 µM | [11] 100 µM | [16] 91.2 µM | [17] 72.5 µM | [18] 77.6 µM | [12] 68.5 µM | [19] 112 µM | [15] 105 µM

Brc1ccc(Oc2ccccc2)cc1
active: [3] 114 µM | [10] 109 µM | [17] 100 µM
not listed: [14] | [19] | [20]
inactive: all other assays above

CCCCCOC(=O)c1ccccc1C(=O)OCCCCC
active: [9] 95.9 µM | [10] 106 µM
not listed: [2]
inactive: all other assays above

[O-][Cl+]O
active: [3] 70.7 µM | [4] 73.3 µM | [5] 93.6 µM | [6] 62.5 µM | [10] 97.5 µM | [12] 66.5 µM | [13] 110 µM | [15] 157 µM
not listed: [14] | [19]
inactive: all other assays above

CCN(CC)CCO
not listed: [14] | [19] | [20]
inactive: all other assays above
